# According to the supplement of paper PMC11417369:
# ± gives the standard deviation of the averaged measurements. Whole data set: some 25,000 sequences, median “ln(normalized median fluorescence intensity)” near 7.9, cut for the highest 2% near 11. Only a selection was taken, and the highest values are over-represented in it overall.
# System: PfAP2-I AP2 domain 3 (GST-tagged)
# Assay: gcPBM binding intensity (ln(normalized median fluorescence intensity)); higher = stronger DNA binding
# Method in brief: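 Binding intensity is the highest Masliner-normalised natural-log median intensity over replicate spots in either probe orientation. To obtain it, GST-tagged P. falciparum DNA-binding domains made in E. coli were incubated for 1 h on an Agilent 4 × 180k array of primer-extended double-stranded 36-bp intergenic genomic probes plus negative controls. Detection used Alexa488 anti-GST antibody with scanning at 488 nm.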
row,Sequence,gcPBM binding intensity (ln)
1,TCCTTATATTTGCACACACACACAAGAAAATGAAAA [CACACA_site6613],10.3 ± 0.54
2,TTCATTCAAATTAACGTGCACATTATTAGTAAAAAC,11.05 ± 0.035
3,AGTGTTTTTTATAAAGTGCAATATAAAAACAAAATG,11.3 ± 0.75
4,TACATTTTACTTGTTACACACATATAAAATTAACCA [CACACA_site2922],7.82 ± 0.5
5,AAGAGAGAGAAATATGCACACATAAGGGAAATAAAT [CACACA_site8300],8.895 ± 0.049
6,AAATTTAAAAATAAAGAACACACATATGTAAAATAT [CACACA_site9252],7.91 ± 0.76
7,AAATAAATACATAATACATGCATATTTAATATATAG [TGCATGCA_site135],7.93 ± 0.25
8,AAATTTATATAATATTGTACATTAAAAATTATATAT [XGTACX_site8009],7.73 ± 0.3
9,CTATATTTTTAAAAATGTACTTTATAATAAAATACT [XGTACX_site3593],7.83 ± 0.32
10,AGGATATATAATTAAGTGCATTAATTCAAAATAAAA [GTGCAC_site9702],11.5 ± 0.54
11,ATGGATTATACGTGCACACATATATACCAATAAATA [CACACA_site4524],11.2 ± 0.22
12,TGTCATGATACATACACACACATACACATACACATA [CACACA_site2135],8.05 ± 0.42
13,TATAATAGTTCATAGGTGCAATATAATAAATTTATA [GTGCAC_site9573],11.2 ± 0.47
14,GAACATTTGAAATATGCACACATGTATAAACCTACA [CACACA_site2654],8.7 ± 0.4
15,ATGATATGCAATTTAGTGCATAACAAAATTGGTATA,10.9 ± 0.49
16,AGACATAAGATAATTACACACAATACATCCCTATAT [CACACA_site2227],7.76 ± 0.57
17,CCATAACTCATATGCACACATAAATATTACATATAT [CACACA_site3821],8.87 ± 0.13
18,CTATTTAAAATATGAACACACATTATTTGTTTTAGA [CACACA_site2713],7.42 ± 0.43
19,AAAAAAAATAAAAATATATATATATATATATAAATA [GTGCAC_negctrl_site676],7.82 ± 0.53
20,AGTGCATAATATTTATGTACGTATCACATATATTTT [XGTACX_site5166],11.3 ± 0.83
21,ATATTTATTTGTTAGTGTACATACATATATATATAT [XGTACX_site1347],9.47 ± 0.4
22,ATAAATTCATACATTTGTACACAAAAAAAAAAAAAA [XGTACX_site2435],8.12 ± 0.57
23,TTTTGAATTAAACAAGCATGCTTTATTTACTTCTTA [TGCATGCA_site289],7.59 ± 0.86

row,Sequence,gcPBM binding intensity (ln)
1,ATGTTCATTATATGCACACATATATATAAATGTAAT [CACACA_site2908],9.34 ± 0.3
2,CCATATCTTTTTTGCACACACTACAATAAAACAAAA [CACACA_site4995],9.95 ± 0.2
3,ACTACATAATACTATTCACACATTTTTTTTTTTTTT [CACACA_site5794],7.83 ± 0.58
4,TAATGGATTATACGTGCACACATATATACAAATAAA [CACACA_site8116],10.97 ± 0.035
5,TATTCTTCAATTTAAAGTACAAAAATTACTATACTT [XGTACX_site6599],7.58 ± 0.28
6,TTAAAAAACTATAATACACACCAAAAATATGCACAT [CACACA_site7079],9.44 ± 0.7
7,ATATATTTATAATACACATGCAATGATATAATATAT [TGCATGCA_site20],8.43 ± 0.75
8,TATATAAATTTAATAACACACATATAAAAATGAATT [CACACA_site2366],7.61 ± 0.55
9,GGGAATATAAGTACACGATAATATGTGATAAGGTCT [CACACA_negctrl_site1502],8.28 ± 0.86
10,ATATGTATTTATATATGTTTGATTTTTTTTTTTTTT [TGCATGCA_negctrl_site506],7.71 ± 0.26
11,AATAAAGAAGAAGAAAGTACACATTTCACAAAGGGG [XGTACX_site1308],8.23 ± 0.21
12,TTTATTTTAACTTGTTCACACATTTGAATAAATAAA [CACACA_site5064],7.71 ± 0.33
13,ATCTATATTATTTCTACACACATATCTATAATATGT [CACACA_site7561],7.85 ± 0.72
14,ATTATATATATGTGCACACAAAAGATATATATATAT [CACACA_site5205],10.2 ± 0.13
15,ATAAAAAAATTAAATACATGCACATATACACATACA [TGCATGCA_site129],8.17 ± 0.38
16,CATCATCTTTTAAAGGTGCATAATAATATTGTTAAT,11.4 ± 0.69
17,TATAATTTTTTTTGGGTGCTTGGGTAAATTTTATTA,8.34 ± 0.42
18,CGAATAAATATATGTAGTACATGTTGTAGATAATTT [XGTACX_site1218],8.01 ± 0.48
19,AATATTTTAATGCACACACACAAAAAAAAAAAAAAA [CACACA_site7374],11.5 ± 0.73
20,TATATTATATATATGTGTACATATAAATGTAACAAA [XGTACX_site5025],7.67 ± 0.34
21,AAAAAATATACATATACACACATATGTATATATAAT [CACACA_site8676],7.57 ± 0.31
22,TATTATTATTTTATGGTGCAAAAAAAAAAAAAAAAA,10.9 ± 0.61
23,AAATAAAAATTAAAAAAATAGAAACGAATTGAATGC [TGCATGCA_negctrl_site365],7.83 ± 0.64

row,Sequence,gcPBM binding intensity (ln)
1,ATATTTCTGTCAAGCACACATAATATTAAAATATGT [CACACA_site4330],7.91 ± 0.49
2,TATAATTATTTTTTTCTAAATATTATAAGGTATTCA [GTGCAC_negctrl_site205],7.18 ± 0.33
3,TTAAAATAAAGAAAATGTACATAAATAAAAATAAAG [XGTACX_site2280],8.35 ± 0.45
4,ATATATAACGTGCACACACACATTTACGTATGAATA [CACACA_site6948],10.975 ± 0.007
5,GTTATAATTGAACTAGTGCATAAATATATTTTAATT [GTGCAC_site9851],11.1 ± 0.45
6,ATATTTATTTATATGTGTACTTATGTTTATATAAAA [XGTACX_site4250],8.02 ± 0.21
7,ATTTATTTTATATGTTGTACAAACATTTTAAAACAT [XGTACX_site6919],7.79 ± 0.38
8,TTATTAAATTCATAAGTGCATTTATGATTAATTTTT [GTGCAC_site9749],9.86
9,ATATATAAATAAATAGTGCATTTTAATATTTAACGT,10 ± 0.18
10,TTAACATAAATATATACACACCAATGATGGCATTTA [CACACA_site4952],7.51 ± 0.52
11,ATATTATTATAAACTTCACACATTTTATGGGTTTTT [CACACA_site4631],7.49 ± 0.61
12,TTAAAGCACCCATGCACACACACAAAGGAAAAGAAA [CACACA_site233],11.1 ± 0.93
13,TGTTTTTTTATTTTCACACATAATCCAATTATACAT [CACACA_site6070],8.22 ± 0.55
14,AAAAAAAAAAAAAAAACACACAAACAAATGAATAAA [CACACA_site5769],8.76 ± 0.66
15,TTTTTTTTTTTTTTGTGTACATATAATGCACATTAT [XGTACX_site6505],11.1 ± 0.93
16,GTGCATAAATCATACACACACACATATATATATATA [CACACA_site2423],10.4 ± 0.67
17,GAAACTATGTAATGCACACCAAAATAAAATTATTAA [CACACA_site1904],10.9 ± 1
18,ATTTCCCCAACGTGGGTGCATATATTTATGTGTGAA [GTGCAC_site9439],10.9 ± 0.82
19,TTATATTTTACAAATGCACACATAATTTTTTTTTTT [CACACA_site8890],9.04 ± 0.19
20,CCCTTTTATTAAAATTCACACACATAAATTTTTATA [CACACA_site8611],8.06 ± 0.41
21,TCTTATTTAAAAATAGCACACATTATATATATATAT [CACACA_site8916],9.44 ± 0.26
22,ATATGTGTGTGTATTTGTACCCAATTTTTATATATA [XGTACX_site4948],8.29 ± 0.43
23,AAAATATAATATAATGCACACATAAACAAAAAAAAA [CACACA_site8161],10.9 ± 0.74

row,Sequence,gcPBM binding intensity (ln)
1,AAAATAATAATAGGCACACATATATATATATATATA [CACACA_site2058],9.36 ± 0.32
2,ATTATATATATTTATGCACACAAAATATATTATATA [CACACA_site9244],9.78 ± 0.3
3,ATAGAACTATATTGCACACATAATATATATATATAT [CACACA_site3189],10.5 ± 0.52
4,GGTTACATTTTATTTTGTACATAAAAATTTTTATTT [XGTACX_site218],8.15 ± 0.53
5,TATATATTATATATATGTACATATTGTTGTGTATAT [XGTACX_site767],7.92 ± 0.43
6,TTATATTTGATAGTTTGTACATATAATTATTATCAT [XGTACX_site5676],7.86 ± 0.42
7,TGGAAACAATGACACACACACAAAAAAAAAAAAAAA [CACACA_site7494],7.97 ± 0.56
8,AATTTATAAGAATAAAGTACTAAAGATACAACTTTA [XGTACX_site7153],7.53 ± 0.4
9,TAATGGAAACCATTTATTTTCTGCAATATATTTTTT [CACACA_negctrl_site1653],7.67 ± 0.35
10,TATATATATATGTAATGTACATAAATTTTATACCTT [XGTACX_site6991],9.27 ± 0.53
11,AGAATTATTGTTAATGCATGTGGAAGTTAAAATATT [TGCATGCA_site188],8.48 ± 0.69
12,TATTACAAATATGGCACACATATATATATATATATT [CACACA_site3268],8.69 ± 0.2
13,TTTATTTGTAACGGTTGTACTTGTATATCATTATGA [XGTACX_site4281],7.72 ± 0.4
14,TAAGAAATAAATAGTACACACATAGACACCCACCCA [CACACA_site8429],8.65 ± 0.54
15,ATCAAAATGTTAAAGATACACACCTAACAAACACAA [CACACA_site955],7.96 ± 0.19
16,AAATGTTATAACTCTTGAAAAAACAAAATATCATCA [CACACA_negctrl_site1156],7.57 ± 0.49
17,TATATATCAATATGCACACACAAGAAGTAATTATAA [CACACA_site7487],8.96 ± 0.22
18,ATTTCGTAATTTATATCACACACATATATATATAAT [CACACA_site9021],8.06 ± 0.53
19,TCTTTCCTTATTAAAACACACAAATACATTATTTAA [CACACA_site2147],7.84 ± 0.46
20,TTTTAAAGAAAATATTTTATCATTATTTTTTGTACT [CACACA_negctrl_site1648],7.41 ± 0.57
21,AAATATATAAAAGTATGTACATATGAAAAATATATA [XGTACX_site6165],8 ± 0.52
22,CATATAAAAAATATGGTGCAGTTTTTTTTTTTTTTT,10.2 ± 0.23
